Compounds with a hit are over-represented: about 17% of the library has one in this group of screens.
TGFb SMAD3 inh = TGF-b pathway inhibition; AID 588855; 1.2% of 410,000 active; HepG2 CAGA-GFP TGF-b/SMAD3 reporter, GFP fluorescence, 18 h; TGF-beta stimulated, 500 pg/mL final; Potency, µM (titrated, usually from 46.1 µM), for inactives: top-dose activity, negative = inhibition, usual class: inhibitors; also: % is scaled to controls: 0 for no effect and ±100 for the full control effect; nearly all actives have a fitted effect of over 65% in size
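Inhibition of TGF-beta-driven CAGA-GFP reporter expression in HEPG2 cells is measured by cellular GFP fluorescence after 18 h stimulation with 500 pg/mL recombinant TGF-beta in 1% FBS medium at 37 degrees C.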
ATXN2 expr inh = inhibitors of ATXN2 expression; 0.72% of 360,000 active; Potency, µM (titrated, usually from 57 µM), inactives show top-dose activity change, negative = inhibition, usual class: inhibitors; AID 1745845; HEK-293 ATXN2-luciferase reporter, luminescence, 24 h; also: % is scaled to controls: 0 for no effect and ±100 for the full control effect; nearly all actives have a fitted effect of over 55% in size
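qHTS (up to 57 uM final) was run with 24 h compound exposure of reporter cells at 37 °C. Each well was multiplexed: SteadyGlo luminescence measured ATXN2-luciferase expression after a fluorogenic Gly-Phe-AFC viability readout (25 uM final).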
TDP1 cell noCPT = qHTS for Inhibitors of human tyrosyl-DNA phosphodiesterase 1 (TDP1): qHTS in cells in absence of CPT | AID 686978, 2013 | 15% of 420,000 active | Potency, µM (top dose mostly 46.2 µM), for the others: at the highest dose activity change, negative = growth inhibition, usual class: inhibitors | DT40 Tdp1-/- hTDP1 cells, no CPT, ATP luminescence, 48 h; also: % is scaled to controls: 0 for no effect and ±100 for the full control effect; nearly all actives have a fitted effect of over 55% in size
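Growth kinetics read by CellTiter-Glo luminescence after ≥48 hr at 37 °C. Cells: DT40 Tdp1-/- stably carrying human TDP1, 400 per well, compound exposure in the absence of CPT (DMSO vehicle).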
DT40 TDP1 CPT = DT40-hTDP1 cell growth loss with CPT | chicken DT40 Tdp1-/-;hTDP1 cells + 20 nM CPT, ATP luminescence, 48 h | Potency, µM (top dose mostly 46.2 µM), for the others: at the highest dose activity change, negative = growth inhibition, most hits filed as inhibitors | 12% of 420,000 active | AID 686979; also: % is scaled to controls: 0 for no effect and ±100 for the full control effect; nearly all actives have a fitted effect of over 55% in size
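Chicken DT40 Tdp1-/- cells complemented with human TDP1, 400 cells/well, exposed to compounds plus 20 nM camptothecin for at least 48 h at 37 C; viability read as ATP content by CellTiter-Glo luminescence.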
S2 tox = viability counter-screen for ATXN expression inhibitors | S2 cells (HEK-293 line with an ATXN2-luciferase reporter) viability, CellTiter-Fluor protease fluorescence, 24 h | Potency, µM (highest dose often 56.7 µM), usual class: cytotoxic | 0.49% of 400,000 active | AID 651635; also: nearly all actives have a fitted effect of over 40% in size
HepG2 tox-1 = HepG2 cytotoxicity, counter-screen for TGF-b inhibitors. 0.76% of 410,000 active. Potency, µM (titrated, usually from 46.1 µM), for the others: at the top dose activity change, negative = cytotoxicity, most hits filed as cytotoxic. HepG2 CAGA-GFP viability, ATP luminescence, 18 h
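HepG2 CAGA-GFP cells (1000/well, DMEM with 1% FBS) received compound, then TGF-beta at 500 pg/mL final, and were incubated 18 hours at 37 degrees C. Viability was read by CellTiter-Glo luminescence. Media-only wells were set as complete cell-killing and DMSO as no toxicity.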
TGFb confirm = confirmation of TGF-b signaling inhibitors in HepG2 reporter cells. shares compounds with TGFb SMAD3 inh. HepG2 CAGA-GFP TGF-b reporter, GFP fluorescence, 18 h; cells stimulated with TGF-beta, 500 pg/mL. Potency, µM (top dose mostly 46.1 µM), for inactives: top-dose activity, negative = inhibition, actives largely listed as inhibitors. 63% of 1,600 active. AID 720534; also: % is scaled to controls: 0 for no effect and ±100 for the full control effect; nearly all actives have a fitted effect of over 65% in size
HepG2 tox-2 = toxic to HepG2 cells in TGF-b counterscreen; Potency, µM (highest dose often 46.1 µM), for the others: at the top dose activity, negative = cytotoxicity, most hits filed as inhibitors; AID 720535; shares compounds with TGFb SMAD3 inh; HepG2 CAGA-GFP viability, ATP luminescence, 18 h; cells stimulated with TGF-beta, 500 pg/mL; 27% of 1,600 active; also: % is scaled to controls: 0 for no effect and ±100 for the full control effect; nearly all actives have a fitted effect of over 70% in size
TGFb CCL64 inh = orthogonal confirmation of TGF-b inhibitors in CCL64 cells; 41% of 1,600 active; CCL64 CAGA-GFP reporter, TGF-b stimulated, GFP fluorescence, 18 h; shares compounds with TGFb SMAD3 inh; AID 720536; Potency, µM (doses to about 46.1 µM), for the others: at the top dose activity, negative = inhibition, usual class: inhibitors; also: nearly all actives have a fitted effect of over 65% in size
COP TGFb inh = validation of TGF-b inhibitors in HepG2 COP promoter reporter; shares compounds with TGFb SMAD3 inh; HepG2 COP-GFP TGF-b reporter, GFP fluorescence, 18 h; cells stimulated by added recombinant TGF-beta; Potency, µM (highest dose often 46.1 µM), inactives show top-dose activity, negative = inhibition, usual class: inhibitors; 3% of 1,600 active; AID 720537; also: nearly all actives have a fitted effect of over 70% in size
An asterisk follows results filed as active. Calls follow the shape of the dose curve; as a rule, active = well fitted curve in the direction sought with a large enough effect; inconclusive = small, poorly fitted or top-dose-only effect, or another doubt; inactive = no such curve, though single readings can be large; an effect the other way counts as inactive or inconclusive. Potency is read from the fitted curve at half-maximal effect.

Screening Fc1ccc(CNc2nc(-c3ccccc3)nc3ccccc23)cc1 returned TGFb SMAD3 inh 17.8µM*, ATXN2 expr inh -10.6%, TDP1 cell noCPT inconclusive, DT40 TDP1 CPT inconclusive, S2 tox inactive, HepG2 tox-1 2.0%, TGFb confirm inconclusive, HepG2 tox-2 inconclusive, TGFb CCL64 inh inconclusive and COP TGFb inh 32.8%.
Screening O=C1N[C@@H](c2ccccc2)COC(=O)[C@@H](Cc2ccc(F)cc2)CC/C=C/C[C@@H]1CC(=O)N(CCO)Cc1ccccc1 returned TGFb SMAD3 inh inconclusive, ATXN2 expr inh inconclusive, TDP1 cell noCPT 18.4µM*, DT40 TDP1 CPT 13µM*, S2 tox 17.8µM*, HepG2 tox-1 -0.5%, TGFb confirm 14.6µM*, HepG2 tox-2 -21.0%, TGFb CCL64 inh inconclusive and COP TGFb inh 24.9%.
Screening Cc1ccc(C2(c3ccccc3)NC(=O)N(CC(=O)NCc3ccccc3)C2=O)cc1C (centres undefined) returned TGFb SMAD3 inh 11.2µM*, ATXN2 expr inh -22.3%, TDP1 cell noCPT 23.1µM*, DT40 TDP1 CPT inconclusive, S2 tox inconclusive, HepG2 tox-1 -28.2%, TGFb confirm 7.31µM*, HepG2 tox-2 inconclusive, TGFb CCL64 inh inconclusive and COP TGFb inh 41.5%.
`O=C(Nc1ccc([N+](=O)[O-])cc1)Nc1cnccn1` gave TGFb SMAD3 inh inconclusive, ATXN2 expr inh -24.6%, TDP1 cell noCPT 16.4µM*, DT40 TDP1 CPT inconclusive, S2 tox inactive, HepG2 tox-1 -51.2%, TGFb confirm inconclusive, HepG2 tox-2 inconclusive, TGFb CCL64 inh inconclusive and COP TGFb inh 13.2%.
For Cc1ccc(C(=O)OCC(=O)NCc2ccco2)s1 the results were TGFb SMAD3 inh -29.0%, ATXN2 expr inh -11.3%, TDP1 cell noCPT 7.5%, DT40 TDP1 CPT 29.3%, S2 tox inactive and HepG2 tox-1 -0.8%.
`CC(C)(C)c1ccc(/C=C2\SC(=O)N(CCNC(=O)c3cccc(S(=O)(=O)N4CCOCC4)c3)C2=O)cc1` gave TGFb SMAD3 inh 12.6µM*, ATXN2 expr inh -11.2%, TDP1 cell noCPT 23.1µM*, DT40 TDP1 CPT 8.2µM*, S2 tox inconclusive, HepG2 tox-1 -19.2%, TGFb confirm 7.31µM*, HepG2 tox-2 inconclusive, TGFb CCL64 inh inconclusive and COP TGFb inh 17.9%.
For CCOC(=O)C1=CCN(S(=O)(=O)c2ccccc2F)C1c1cccc(Cl)c1 (centres undefined) the results were TGFb SMAD3 inh 11.2µM*, ATXN2 expr inh -21.7%, TDP1 cell noCPT inconclusive, DT40 TDP1 CPT inconclusive, S2 tox inconclusive, HepG2 tox-1 -17.8%, TGFb confirm inconclusive, HepG2 tox-2 2.5%, TGFb CCL64 inh inconclusive and COP TGFb inh -0.6%.
Screening c1ccc(Nc2nc(-c3ccccc3)nc3ccccc23)cc1 returned TGFb SMAD3 inh -29.4%, ATXN2 expr inh -18.4%, TDP1 cell noCPT -0.5%, DT40 TDP1 CPT -15.9%, S2 tox inactive, HepG2 tox-1 -41.0%, TGFb confirm inconclusive, HepG2 tox-2 inconclusive, TGFb CCL64 inh inconclusive and COP TGFb inh 33.3%.
Screening CCOC(=O)Cc1csc(NC(=O)CCCCCN2C(=O)c3ccccc3C2=O)n1 returned TGFb SMAD3 inh inconclusive, ATXN2 expr inh 5.5%, TDP1 cell noCPT -23.7%, DT40 TDP1 CPT -1.0%, S2 tox inactive and HepG2 tox-1 -21.1%.
Screening Nc1nc(Nc2ccccc2)sc1C(=O)c1ccccc1 returned TGFb SMAD3 inh 5.62µM*, ATXN2 expr inh 11.4%, TDP1 cell noCPT inconclusive, DT40 TDP1 CPT -13.5%, S2 tox inactive, HepG2 tox-1 -35.9%, TGFb confirm 3.66µM*, HepG2 tox-2 3.66µM*, TGFb CCL64 inh 20.6µM* and COP TGFb inh 21.3%.
For Cc1ccc(NC(=O)Cn2c(=O)ccc3cc(S(=O)(=O)N4CCCC4)ccc32)cc1C the results were TGFb SMAD3 inh 10.2%, ATXN2 expr inh 9.8%, TDP1 cell noCPT -1.7%, DT40 TDP1 CPT -10.2%, S2 tox inactive and HepG2 tox-1 -13.9%.
For COc1ccc(CNC(=O)c2cccc(-c3ccc(C)c4ccccc34)n2)cc1 the results were TGFb SMAD3 inh 20µM*, ATXN2 expr inh -24.6%, TDP1 cell noCPT 18.4µM*, DT40 TDP1 CPT inconclusive, S2 tox inactive, HepG2 tox-1 -0.4%, TGFb confirm inconclusive, HepG2 tox-2 inconclusive, TGFb CCL64 inh inconclusive and COP TGFb inh 14.1%.
`COc1cccc(C(=O)Nc2ccc3c(c2)n(C)c(=O)n3C)c1` gave TGFb SMAD3 inh -0.6%, ATXN2 expr inh 23.3%, TDP1 cell noCPT inconclusive, DT40 TDP1 CPT -11.9%, S2 tox inactive and HepG2 tox-1 -3.8%.
Screening Cc1cc(NC(=O)/C=C/C(=O)N(CC(=O)NC2CCCC2)c2cccc3ccccc23)no1 returned TGFb SMAD3 inh -9.9%, ATXN2 expr inh 3.2%, TDP1 cell noCPT -3.3%, DT40 TDP1 CPT -4.2%, S2 tox inactive and HepG2 tox-1 -1.1%.
`O=C(c1cc(-n2cnnc2)ccc1Cl)N1CCN(c2nc(-c3ccccc3)cs2)CC1` gave TGFb SMAD3 inh 11.2µM*, ATXN2 expr inh inconclusive, TDP1 cell noCPT 23.1µM*, DT40 TDP1 CPT 16.4µM*, S2 tox inactive, HepG2 tox-1 -5.0%, TGFb confirm 8.2µM*, HepG2 tox-2 -29.6%, TGFb CCL64 inh inconclusive and COP TGFb inh 11.9%.
`Cn1c(C2CCCCC2)nc2ccccc21` gave TGFb SMAD3 inh -7.8%, ATXN2 expr inh 12.3%, TDP1 cell noCPT -25.0%, DT40 TDP1 CPT -4.3%, S2 tox inactive and HepG2 tox-1 -34.6%.

Bioassay records as filed in PubChem.
